HCMV inh: inhibitors of human cytomegalovirus; 410,000 compounds, 4.5% hits; AID 1259415; HFF cells, HCMV-luciferase reporter, 72 h; hits give low values; activity change, negative = inhibition, % at 57.5 µM; in the data active = activity change below about -60%; inconclusive = no clear call, values can overlap the other calls; inactive = above about -39%
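Steps: HFFs plated, 16 h 37C; compounds added; HCMV-luciferase added to MOI 1 PFU/cell; 72 h 37C; OneGlo reagent, 5 min room temperature; luminescence read, normalized to controls.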
TbPYK inhibitor: T. brucei pyruvate kinase inhibition | Q57TT1 | TbPYK enzyme, Kinase-Glo Plus ATP luminescence, 45 min | Potency, µM (series often up to 76.8 µM), usual class: inhibitors | 410,000 compounds, 0.12% hits | AID 624173; note: nearly all actives have a fitted effect of over 50% in size
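In this concentration-response screen, enzyme-free wells defined baseline while DMSO plates tracked drift. Each reaction combined TbPYK, substrate, compound and 130 uM ADP for 45 min at room temperature. Kinase-Glo Plus luminescence gave the signal.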
Sm TGR block: blocks Schistosoma mansoni thioredoxin glutathione reductase; Q962Y6; purified TGR, DTNB reduction, TNB absorbance 405 nm; Potency, µM (titrated, usually from 114 µM), most hits filed as inhibitors; 360,000 compounds, 3% hits; note: nearly all actives have a fitted effect of over 60% in size
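First, TGR (20 nM dispensed) and NADPH were mixed with compound. Second, a 15 min room-temperature incubation followed. Third, further NADPH and then DTNB were added to start the reaction. Finally, TNB absorbance was monitored kinetically.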
RE007 growth inh: less growth of the S. pombe RE007 Vpr strain; S. pombe RE007 Vpr strain, BacTiter-Glo ATP luminescence, 24 h; 360,000 compounds, 0.21% hits; Potency, µM (titrated, usually from 92.2 µM), hits mostly inhibitors; active = well fitted falling curve with a large enough effect; inconclusive = small, poorly fitted or top-dose-only effect; inactive = no such curve, though single readings can be large or run the other way; note: nearly all actives have a fitted effect of over 50% in size
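Fission yeast strain RE007, carrying one chromosomally integrated HIV-1 vpr copy, was seeded at OD 0.01 in PMG+AL medium with 23 nL pinned compound. After 24 h at 30 °C and 99% humidity, viability was read by BacTiter-Glo luminescence.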
FMDV inh: blocks foot and mouth disease virus. FMDV antiviral cell-based qHTS. Potency, µM (doses to about 57.9 µM), hits mostly inhibitors. 410,000 compounds, 1.2% hits. AID 1159524; calls by dose curve; tested in HEK293T cells; note: read-out not given here; nearly all actives have a fitted effect of over 45% in size
Giardia FBPA inh: inhibitors of Giardia lamblia fructose-1,6-bisphosphate aldolase | A8B2U2 | purified Giardia FBPA | Potency, µM (top dose mostly 59.6 µM), usual class: inhibitors | 290,000 compounds, 0.71% hits | AID 2451; note: nearly all actives have a fitted effect of over 55% in size
Target sequence (A8B2U2 whole entry, looked up): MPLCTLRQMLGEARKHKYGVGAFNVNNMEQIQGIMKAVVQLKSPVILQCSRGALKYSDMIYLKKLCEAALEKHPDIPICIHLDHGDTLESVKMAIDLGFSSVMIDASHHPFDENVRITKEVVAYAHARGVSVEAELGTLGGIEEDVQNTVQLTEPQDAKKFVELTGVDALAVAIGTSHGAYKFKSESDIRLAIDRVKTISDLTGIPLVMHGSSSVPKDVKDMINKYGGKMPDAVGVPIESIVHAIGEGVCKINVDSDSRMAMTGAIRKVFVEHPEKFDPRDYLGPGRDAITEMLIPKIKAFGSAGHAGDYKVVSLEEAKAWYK
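Giardia FBPA (40 nM reagent) was preincubated 10 min at RT with compound (up to 57.5 uM final), then substrate plus GAPDH/TPI/NAD/arsenate coupling system with diaphorase/resazurin was added; resorufin fluorescence (525/598 nm) was read after 20 min.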
Numbers stand for hits; ! = not active in a repeat; [ ] = another dose, or the depositor's remark. A selection: hits, their analogues and other compounds. The true share with any hit is near 7.7%. Unless noted, calls come from the whole dose curve; as a rule, active = well fitted curve in the direction sought with a large enough effect; inconclusive = small, poorly fitted or top-dose-only effect, or another doubt; inactive = no such curve, though single readings can be large; an effect the other way counts as inactive or inconclusive.

`Cc1ccc(-n2nc3c(=O)n(CC(=O)NCCc4ccccc4C)nc(C)c3c2C)cc1` gave HCMV inh -73, TbPYK inhibitor inactive, Sm TGR block inactive, RE007 growth inh inactive and FMDV inh inconclusive.
`CCOC(=O)N1CCN(C(=O)COC(=O)c2cc(Cl)c(O)c(Cl)c2)CC1` gave HCMV inh -73.5, TbPYK inhibitor inactive, Sm TGR block inactive, RE007 growth inh inactive, FMDV inh inactive and Giardia FBPA inh inactive.
S=C(NCCCN1CCOCC1)NCCCN1CCOCC1 was read as HCMV inh inactive, TbPYK inhibitor inconclusive, Sm TGR block inactive, RE007 growth inh inactive, FMDV inh inactive and Giardia FBPA inh inconclusive.
Cc1ccc(-c2nnc(Nc3ccc(Br)cc3)c3ccccc23)cc1S(=O)(=O)NCC1CCCO1 (stereo not given) was read as HCMV inh inactive, TbPYK inhibitor inactive, Sm TGR block inactive and FMDV inh inactive.
COc1cc(C(=O)NC2CCN(C)CC2)ccc1Nc1ncc2c(n1)N(CCc1ccccc1)CCC(=O)N2C was read as HCMV inh -78, TbPYK inhibitor inactive, RE007 growth inh inactive and FMDV inh inactive.
O=C(NCc1ccco1)/C(=C\c1cccs1)NC(=O)c1cccs1 was read as HCMV inh inactive, TbPYK inhibitor inactive, Sm TGR block inactive, RE007 growth inh inactive, FMDV inh inactive and Giardia FBPA inh inactive.
`c1ccc(-c2nc(N3CCOCC3)s[n+]2-c2ccccc2)cc1` gave HCMV inh inactive, TbPYK inhibitor 2.51µM, Sm TGR block inactive, FMDV inh inactive and Giardia FBPA inh inactive.
For O=C1N(c2ccccc2)C[C@@H]2C[C@@H](c3cc4ccccc4o3)N3CCC[C@@]123 the results were HCMV inh -99, TbPYK inhibitor inactive, Sm TGR block inactive, RE007 growth inh inactive, FMDV inh inactive and Giardia FBPA inh inactive.
For O=S(=O)(c1ccc2c(c1)CCCN2)N1CCCC1 the results were HCMV inh inactive, TbPYK inhibitor inactive, Sm TGR block inactive, RE007 growth inh inactive and FMDV inh inactive.
CC(=O)c1cccc(-c2cnc3ccc(-c4cccc(CO)c4)nn23)c1 was read as HCMV inh -95.
CCCCNc1c(-c2ccc(OC)c(SC(C)CC)c2)nc2cc(C)ccn12 (stereo not given) was read as HCMV inh -79!, TbPYK inhibitor inactive, RE007 growth inh inactive and FMDV inh 28µM.
CSc1oc(-c2ccco2)nc1S(=O)(=O)c1ccccc1 was read as HCMV inh inactive, TbPYK inhibitor inactive, Sm TGR block 35.5µM, RE007 growth inh inactive, FMDV inh inactive and Giardia FBPA inh inactive.
COc1cccc(-c2cccc3c4c([nH]c23)[C@@H]2C[C@H]3[C@@H](C(=O)N2CC4)[C@H](C)ON3C)c1 was read as HCMV inh inactive.
For COc1ccc(C(=O)N/C(=C\c2ccco2)C(=O)OCc2ccco2)cc1 the results were HCMV inh inactive, TbPYK inhibitor inactive, Sm TGR block 28µM, RE007 growth inh inactive, FMDV inh inactive and Giardia FBPA inh inactive.
For Cc1oc(-c2ccccc2NC(=O)c2ccccn2)nc1CNC(=O)c1ccc(Oc2ccccc2)o1 the results were FMDV inh inactive.
For CC(C)(C)S(=O)(=O)N1C[C@@H]2C(=C(CCO)C[C@@H]3C(=O)N(c4ccccc4)C(=O)[C@@H]32)[C@H]1CCO the results were HCMV inh inactive.
Screening CSC1=NCCN1C(=O)c1c(F)cccc1Cl returned HCMV inh -100, TbPYK inhibitor inactive, Sm TGR block inactive, RE007 growth inh inactive, FMDV inh inactive and Giardia FBPA inh inactive.
CCc1nc2ccccc2c(C(=O)OCC(=O)Nc2cccc(S(=O)(=O)NC3=NCCCCC3)c2)c1C was read as HCMV inh inconclusive, TbPYK inhibitor inactive, Sm TGR block inactive, RE007 growth inh inactive, FMDV inh 25.1µM and Giardia FBPA inh inactive.
Screening CN(c1ccccc1C(=O)NCc1ccco1)S(C)(=O)=O returned HCMV inh inactive, TbPYK inhibitor inactive, Sm TGR block 40µM, RE007 growth inh inactive, FMDV inh inactive and Giardia FBPA inh inactive.
CN(c1ccccc1)S(=O)(=O)c1cccc(NC(=O)CCNC(=O)c2ccccc2)c1 was read as HCMV inh inactive, TbPYK inhibitor inactive, Sm TGR block inactive, RE007 growth inh inactive and FMDV inh inconclusive.
For Cc1cccc(-n2c(C)cc(C(=O)C(=O)Nc3ccccc3F)c2C)c1C the results were HCMV inh -66.6, TbPYK inhibitor inactive, Sm TGR block inactive and FMDV inh inactive.
`Oc1ccc(Cc2ccc(Cl)cc2)c(O)c1` gave HCMV inh -62, TbPYK inhibitor inactive, Sm TGR block inactive, RE007 growth inh inactive, FMDV inh inactive and Giardia FBPA inh inactive.
Screening CCSc1ncc(Cl)c(C(=O)N2CCN(c3ccc(OC)cc3)CC2)n1 returned HCMV inh inactive, TbPYK inhibitor inactive, Sm TGR block inactive and FMDV inh inactive.
Screening Cc1ccc(C)c(NC(=O)CSc2c3c(nc4ccc(Cl)cc24)CCCC3)c1 returned HCMV inh -74, TbPYK inhibitor inactive, Sm TGR block inactive and FMDV inh inactive.
Screening CCO[C@H]1[C@H](NC(=O)c2cccnc2)c2ccccc2C12CCN(C(=O)c1cc(C)n(C)n1)CC2 returned FMDV inh inactive.
COc1ccc(OC)c([N+](=O)[O-])c1C(N)=O was read as HCMV inh inactive, TbPYK inhibitor inactive, Sm TGR block 79µM, RE007 growth inh inactive, FMDV inh inactive and Giardia FBPA inh inconclusive.
`C=CCn1c(SCC(=O)Nc2ccccc2C)nc2sc(C)c(C)c2c1=O` gave HCMV inh inconclusive, TbPYK inhibitor inactive, Sm TGR block inactive, RE007 growth inh inactive, FMDV inh inactive and Giardia FBPA inh inactive.
For COC(=O)C1=CN(c2ccc(C(C)(C)C)cc2)C(N)=C(C#N)C1c1ccc(OC)cc1 (stereo not given) the results were HCMV inh -77, RE007 growth inh inactive and FMDV inh inactive.
For Cc1ccc2nc(NC(=O)C3CCN(S(=O)(=O)c4cc([N+](=O)[O-])ccc4Cl)CC3)sc2c1 the results were HCMV inh inactive, TbPYK inhibitor inactive, Sm TGR block inactive, RE007 growth inh inactive, FMDV inh inconclusive and Giardia FBPA inh inactive.
For Cc1nc2c(OCc3ccc(OC(F)F)cc3)cccn2c1N(C)C(=O)CCC1CCCC1 the results were HCMV inh inactive, TbPYK inhibitor inactive, RE007 growth inh inactive[18.4 µM] and FMDV inh 25µM.
Screening Cc1ccc(NCCC(=O)c2ccc(Br)cc2)cc1 returned HCMV inh inactive, TbPYK inhibitor inactive, Sm TGR block 7.08µM, RE007 growth inh inactive, FMDV inh inactive and Giardia FBPA inh inactive.
Screening Cc1ccc(NC(=O)Cc2ccc(Cl)c(Cl)c2)cc1S(=O)(=O)N(C)C returned HCMV inh -61, TbPYK inhibitor inactive, Sm TGR block inactive, FMDV inh 22µM and Giardia FBPA inh inactive.
CCOC(=O)c1sc(NC(=O)CSc2n[nH]c(C)n2)nc1C was read as HCMV inh inconclusive, TbPYK inhibitor inactive, Sm TGR block inactive, RE007 growth inh inactive, FMDV inh inactive and Giardia FBPA inh inactive.
Screening O=[N+]([O-])c1ccc(NN=Cc2ccc(O)cc2O)nc1 returned HCMV inh -97.6, TbPYK inhibitor inactive, RE007 growth inh inactive and FMDV inh inactive.

High-throughput results: PubChem BioAssay, National Center for Advancing Translational Sciences (NCATS)
